# The list is not random: actives were taken first. Their share in the collection is about 1.2%.
# PriA SSB inh: blocks PriA binding to SSB C-terminal tail. AlphaScreen SSBct-PriA binding, biotinylated peptide. 430,000 compounds, 0.6% hits. AID 1272365. inhibition, % at 33 µM; in the data active = inhibition mostly above about 37%, no sharp cut-off; inactive = mostly below about 20%
# Sa RN4220 lethal: S. aureus RN4220 growth inhibition; OD600, 16 h; inhibition, % (concentration not given with the values); 330,000 compounds, 0.33% hits; AID 1259311; in the data active = inhibition above about 85%
# ugtP null kill: compounds lethal to S. aureus RN4220 ugtP deletion mutant. OD600 growth, 16 h. growth inhibition, % (test concentration not listed). 330,000 compounds, 0.54% hits. AID 1259309; in the data active = growth inhibition above about 68%
# MazEF act: MazEF (E. coli) toxin RNase activation. 350,000 compounds, 0.32% hits. FAM/BHQ RNA-DNA oligo cleavage fluorescence, 5 h. activation, % at 20 µM. P0AE70; in the data active = activation above about 50%
# Target sequence (P0AE70 whole entry, looked up): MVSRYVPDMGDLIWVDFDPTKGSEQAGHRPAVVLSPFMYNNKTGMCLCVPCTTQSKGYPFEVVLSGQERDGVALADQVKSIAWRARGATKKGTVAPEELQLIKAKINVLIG
# BJeLR viability: BJeLR cell viability loss. BJeLR (HRASV12) viability, CellTiter-Glo ATP luminescence, 48 h. inhibition, % (test concentration not listed). 300,000 compounds, 0.17% hits. AID 1554; in the data active = inhibition above about 50%
# A number is an active result; . = inactive; / = no result given; + = active, no number; ! = repeats disagree.
SMILES,PriA SSB inh,Sa RN4220 lethal,ugtP null kill,MazEF act,BJeLR viability
O=c1[nH]c2ccc(N=Cc3c(O)ccc4cc(Br)ccc34)cc2[nH]1,.,.,.,256,.
CN(CC(=O)Nc1ccccc1Cl)C(=O)COC(=O)c1ccc([N+](=O)[O-])s1,.,.,.,.,/
COc1ccccc1OCC(=O)NCCc1ccc2c(c1)CCCN2C,45.0,/,/,/,/
ClC(Cl)(c1nnnn1-c1ccccc1)c1nnnn1-c1ccccc1,.,100.1,99.9,.,/
Nc1ccc2c(c1)C(=O)c1ccccc1-2,.,.,.,.,.
COc1cc(C2CC(c3cccs3)=NN2C(=O)CCl)ccc1OC(F)F (stereo unspecified),.,/,/,.,95.8
COc1ccc2[nH]cc(CCNS(=O)(=O)c3ccc(NC(C)=O)cc3)c2c1,.,.,.,.,.
COc1ccc(NC(=S)NC(=O)/C=C/c2ccccc2)cc1,.,.,.,.,.
C/C(=C\C(=S)Nc1ccccc1)Nc1cccc2ccccc12,.,.,.,.,.
Cn1nc(N)c2c(-c3ccc(Cl)cc3)c(C#N)c(N)nc21,.,.,.,.,.
O=C(O)c1ccc(CNC(=O)c2ccc(S(=O)(=O)N3CCCC3)cc2)cc1,/,/,/,.,/
COc1ccc(C(=O)NNC2=C(C(=O)C(F)(F)F)CCC2)cc1,.,.,97,.,.
COc1ccc2c(c1)c(/C=N/Nc1nc3ccccc3[nH]1)c(C)n2C,+,/,/,.,.
S=C(NCc1ccccn1)NN=Cc1ccccn1,61.1,/,/,.,/
N/C(=N\[N+](=O)[O-])N1CCN(C(=O)c2ccccc2)CC1,/,/,/,.,.
Oc1c(Cl)c(Cl)c(O)c(Cl)c1Cl,.,/,/,/,/
NC(=O)CC(NC(=O)Cc1ccc(Br)cc1)c1ccc(NC2CCCC2)c([N+](=O)[O-])c1 (stereo unspecified),.,.,.,.,.
COC(=O)C1=C(c2ccc(OC)c(OC)c2)C[C@@H]2CC[C@H]1N2C(=O)NC(C)C,.,/,/,.,/
NC(=O)c1oc2ccccc2c1NC(=O)c1ccc([N+](=O)[O-])o1,.,100,100,.,.
COc1ccccc1C(=O)NCC(=O)NC(C)c1ccc(-n2ccnc2)cc1 (stereo unspecified),.,.,.,.,.
Cc1c(CC(=O)O)c(=O)oc2cc(OCc3ccc(Cl)cc3)ccc12,.,.,.,.,.
Cc1nn(-c2ccccc2)c(N)c1N=Nc1cccc(S(=O)(=O)N2CCOCC2)c1,47.0!,.,.,.,.
Oc1ccc(-c2nccc(-c3ccc(Cl)cc3)n2)cc1,.,.,.,.,.
CCN(CC)C(=O)CC(c1ccc(N(C)C)cc1)c1c(OC)cc(OC)c2c(-c3ccccc3)cc(=O)oc12 (stereo unspecified),48,.,.,.,.
CCCCN1CNC(=S)N(CCc2ccccc2)C1,.,.,.,.,.
SMILES,PriA SSB inh,Sa RN4220 lethal,ugtP null kill,MazEF act,BJeLR viability
CC(C)(C)N=C1NN=C(c2ccc(Cl)cc2)CS1,.,.,.,.,.
Cc1cccc(C)c1NC(=O)CSc1nnc(-c2ccncc2)n1Cc1ccco1,.,.,.,.,.
N#Cc1ccc(NC(=O)CN2C(=O)COc3ccccc32)cc1,.,/,/,/,/
CSc1nc(Cl)c(Cc2ccc(OC(C)C)cc2)c(N2CCOCC2)n1,.,.,97.5,.,.
CCCCCCCCCCCCCCCC[n+]1ccccc1,.,100,100,.,/
COC(=O)C1=C(C)N(c2cc(C)cc(C)c2)/C(=C/c2ccc(O)cc2)C1=O,.,89,.,.,.
Nc1ncnc2c1ccn2[C@@H]1O[C@H](CO)[C@@H](O)[C@H]1O,.,.,.,.,110.7
Cc1c(C=NNC(=O)c2ccc(Br)cc2)c2ccccn2c1C(=O)c1ccncc1,.,.,.,59,/
COc1cccc(C(=O)N(CCN(C)C)c2nc3c(F)cc(F)cc3s2)c1,.,/,/,/,/
N#CC(=NNc1cccc(C(F)(F)F)c1)C(=O)c1ccsc1,.,100,97,/,/
COc1ccc(S(=O)(=O)N2c3ccc(F)cc3CCC2C)cc1 (stereo unspecified),.,.,.,.,62
COc1ccc(N2CCN(C(=O)c3ccc(S(=O)(=O)N4CCCC4)cc3)CC2)cc1,.,.,.,.,.
C/C(=N\NC(=O)c1cc(C)[nH]n1)C(C)(C)C,/,/,/,.,.
O=C(c1cc(-n2ccnc2)ccn1)N1CCN(c2ccccc2)CC1,.,/,/,/,/
CS(=O)(=O)N1C2CCC1CC(NC(=O)Cn1cnc3ccccc31)C2 (stereo unspecified),.,/,/,/,/

# High-throughput results deposited in PubChem BioAssay by several laboratories.
